# “And” between values parts separate entries of the source, which are not always exact repeats. Identical values can stand only once. The whole screen tested about 100,000 compounds, of which about 770 (0.77%) were called active. Many of the other results were omitted from the sample, so actives are more common in it than they were. A number with no mark means an inactive call. Rule as the data show it: active = inhibition above about 50%; inactive = the rest.
# Molecular target: Gag-Pol polyprotein (Human immunodeficiency virus type 1 group M subtype B (isolate HXB2)) (UniProt P04585)
# Assay: RNase H inhibition, HIV 1 Gag Pol polyprotein, FRET biochemical assay, screening (AID 372)
# Conditions: HIV-1 RT RNase H, FRET RNA/DNA substrate fluorescence; at 10 µM; stronger effect = higher value
row,SMILES,inhibition
1,CSc1ccc(C2C(C#N)=C(N)Oc3c2c(=O)oc2ccccc32)cc1 (centres undefined),7%
2,O=C1NC(=S)NC(=O)C1=Cc1ccc(-c2ccc(Cl)c(Cl)c2)o1,0%
3,O=C1NC(=O)N(c2cccc(Br)c2)C(=O)/C1=C/c1ccco1,19%
4,COc1cccc(C=C2C(=O)NC(=O)NC2=O)c1OC,10%
5,Cc1cc(C=C2C(=O)NC(=O)NC2=O)c(C)n1-c1ccc(Br)cc1,9%
6,COc1ccc(O)c(CN2CCN(c3ccccc3OC)CC2)c1,3%
7,COc1cccc(C=C2C(=O)NC(=S)NC2=O)c1,7%
8,COc1ccc(Br)cc1CN1CCN(C(=O)COc2ccccc2)CC1,42%
9,O=C1NC(=S)NC(=O)C1=Cc1ccc(OCc2cccc(C(=O)O)c2)cc1,5%
10,Cn1cccc1/C=C1/C(=O)NC(=S)N(c2ccc(Cl)cc2)C1=O,41%
11,O=[N+]([O-])c1ccc(N2CCCC2)c(F)c1Br,34%
12,O=C1NC(=S)NC(=O)C1=Cc1ccc(-c2ccc(C(=O)O)cc2)o1,14%
13,O=C1NC(=O)C(=Cc2cccn2-c2ccc(Br)cc2)C(=O)N1,50% (active)
14,O=C1NC(=S)NC(=O)C1=Cc1ccc(-c2cc(Cl)ccc2Cl)o1,0%
15,Cc1ccc(C2c3c(c4ccccc4oc3=O)Oc3c2c(=O)oc2ccccc32)cc1,11%
16,O=C1NC(=S)NC(=O)C1=Cc1ccc(-c2ccc([N+](=O)[O-])cc2Br)o1,56% (active)
17,O=C1NC(=S)NC(=O)C1=Cc1ccc(-c2ccc(Br)c(Cl)c2)o1,54% (active)
18,N/C(=N\[N+](=O)[O-])N/N=C\c1ccc(-c2ccc(Cl)c([N+](=O)[O-])c2)o1,56% (active)
19,Cc1cc(-c2ccc(C=C3C(=O)NC(=O)NC3=O)o2)ccc1[N+](=O)[O-],67% (active)
20,CCN(CC)C(=O)c1ccc(NC(C)=O)cc1,9%
21,Cc1ccc(OCCn2cc(/C=C3/C(=O)NC(=O)N(Cc4ccco4)C3=O)c3ccccc32)cc1,52% (active)
22,CC(=O)OC1CCC2(C)C(=CCC3C4C/C(=C\c5ccc([N+](=O)[O-])cc5)C(=O)C4(C)CCC32)C1 (centres undefined),9%
23,O=C(COc1ccc2ccccc2c1)N1CCN(Cc2ccc3c(c2)OCO3)CC1,17%
24,C=CCN1C(=O)NC(=O)/C(=C/c2ccc(O)c(O)c2)C1=O,60% (active)

row,SMILES,inhibition
1,Cc1ccccc1N1CCN(Cc2ccc(Cl)cc2Cl)CC1,2%
2,O=Cc1cn(Cc2c(Cl)cccc2Cl)c2ccccc12,34%
3,CSc1ccc(CN2CCN(c3ccccc3C)CC2)cc1,7%
4,N#CC(C#N)=Cc1ccc(C(F)(F)F)cc1,1%
5,Cc1cccc(-n2c(/C=C/c3ccco3)nc3ccccc3c2=O)c1,4%
6,O=C(O)c1cn(Cc2ccccc2)c2ccccc12,8%
7,COc1ccc(Br)cc1CN1CCN(C(=O)COc2ccc3ccccc3c2)CC1,42%
8,O=C1NC(=S)NC(=O)C1=Cc1ccc(-c2cc(Cl)c([N+](=O)[O-])cc2Cl)o1,50% (active)
9,Cc1ccc(C)c(COc2cc(C)cc3oc(=O)c4c(c23)CCC4)c1,0%
10,CC12CCC3C(CC=C4CC(O)CCC43C)C1C/C(=C\c1ccc([N+](=O)[O-])cc1)C2=O (centres undefined),55% (active)
11,Cc1cc(-c2ccc(C=C3C(=O)NC(=S)NC3=O)o2)c(C)c([N+](=O)[O-])c1,27%
12,CCOc1ccc(C=C2C(=O)NC(=S)NC2=O)cc1,12%
13,Cc1ccc(-c2nn(-c3ccccc3)cc2C=C2C(=O)NC(=S)NC2=O)o1,21%
14,O=c1c2ccccc2nc(CSc2ncnc3ccccc23)n1-c1ccccc1,16%
15,Cc1ccccc1CN1CCN(C(=O)COc2ccc3ccccc3c2)CC1,42%
16,Cc1cccc(-n2c(/C=C3\C(=O)Nc4ccccc43)nc3ccc(I)cc3c2=O)c1,15%
17,CCOC(=O)C1=C(C)OC(N)=C(C(=O)OCCOC)C12C(=O)Nc1ccccc12 (centres undefined),0%
18,O=C(Nc1ccc(Cl)cc1C(=O)c1ccccc1)c1ccc([N+](=O)[O-])cc1,16%
19,O=C(COc1ccc2ccccc2c1)N1CCN(Cc2ccccc2C(F)(F)F)CC1,51% (active)
20,CN1C(=O)C(Cc2c[nH]c3ccccc23)C(=O)N(C)C1=O,0%
21,Cc1cc(OCc2ccc(Cl)cc2)c2c3c(c(=O)oc2c1)CCC3,3%
22,CN1C(=O)C(=Cc2ccc(-c3cccc([N+](=O)[O-])c3)o2)C(=O)N(C)C1=S,21%
23,CN1C(=O)C(=Cc2ccc(N3CCCCCC3)o2)C(=O)N(C)C1=S,26%
24,C=CCN1C(=O)NC(=O)C(=Cc2cccn2C)C1=O,0%

row,SMILES,inhibition
1,O=c1c2ccccc2nc(-c2ccccn2)n1-c1ccc(Cl)cc1,4%
2,O=C1NC(=S)NC(=O)C1=Cc1cccc(OS(=O)(=O)c2ccc3ccccc3c2)c1,53% (active)
3,O=C1NC(=S)NC(=O)C1=Cc1ccc(-c2ccc(C(=O)O)c(Cl)c2)o1,17%
4,Cc1ccc(-c2ccc(C=C3C(=O)NC(=S)NC3=O)o2)cc1[N+](=O)[O-],62% (active)
5,O=c1c2ccccc2nc(-c2ccc(Cl)cc2Cl)n1-c1nccs1,6%
6,O=C(COc1ccc2ccccc2c1)N1CCN(Cc2ccccc2[N+](=O)[O-])CC1,50% (active)
7,FC(F)(F)c1ccc(CN2CCN(c3cccc(Cl)c3)CC2)cc1,12%
8,COc1cc(/C=C(\C)[N+](=O)[O-])cc(OC)c1OC,4%
9,C=CCN1C(=O)NC(=O)/C(=C/c2ccc(-c3cc([N+](=O)[O-])ccc3Cl)o2)C1=O,22%
10,COc1cc(/C=C2\C(=O)NC(=O)N(c3ccccc3)C2=O)c([N+](=O)[O-])cc1OC,5%
11,COc1ccc(CN2CCN(Cc3cccc(OC)c3)CC2)cc1,7%
12,O=C1NC(=O)N(Cc2ccco2)C(=O)/C1=C\c1ccc(-c2cccc([N+](=O)[O-])c2)o1,57% (active)
13,O=C1NC(=O)C(=Cc2ccccc2F)C(=O)N1,3%
14,C=CCN1C(=O)/C(=C\c2ccc(-c3cccc(Cl)c3Cl)o2)C(=O)NC1=S,55% (active)
15,CC(C)OC(=O)N1CCN(/C(N)=N/[N+](=O)[O-])CC1,7%
16,O=C1NC(=O)C(=Cc2cn(-c3ccccc3)nc2-c2ccc(F)cc2)C(=O)N1,53% (active)
17,COc1ccc(C2c3c(c4ccccc4oc3=O)Oc3c2c(=O)oc2ccccc32)cc1Cn1nc(C)c([N+](=O)[O-])c1C,16%
18,COc1ccc(OCC(=O)Nc2ccc(Br)cc2C(=O)c2ccccc2)cc1,51% (active)
19,O=C(COc1ccccc1)Nc1ccc(Cl)cc1C(=O)c1ccccc1,37%
20,Cc1ccc(C)c(N2CCN(Cc3ccccc3Br)CC2)c1,6%
21,Cc1ccc(-n2c(C)cc(/C=C3/C(=O)NC(=O)N(Cc4ccco4)C3=O)c2C)cc1,16%
22,COc1ccc(/C=C2/C(=O)N(c3ccccc3)C(=S)N(c3ccccc3OC)C2=O)c(OC)c1,5%
23,O=C(c1cccs1)C1CN2CCC1CC2 (centres undefined),0%
24,COc1ccc(CN2CCN(CCO)CC2)c(OC)c1,9%

row,SMILES,inhibition
1,O=C1NC(=S)N(c2cccc(Cl)c2Cl)C(=O)/C1=C/c1ccc(-c2ccc(C(=O)O)cc2)o1,12%
2,COc1cc(OC)c(OC)cc1C=C(C#N)C#N,4%
3,Cc1ccccc1-n1c(/C=C/c2ccc(Br)cc2)nc2ccccc2c1=O,3%
4,Cc1cc([N+](=O)[O-])c(C)cc1-c1ccc(C=C2C(=O)NC(=O)NC2=O)o1,16%
5,CN1C(=O)NC(=O)/C(=C/c2ccc(-c3ccc([N+](=O)[O-])cc3Br)o2)C1=O,26%
6,CN1C(=O)/C(=C\c2cn(Cc3ccccc3)c3ccccc23)C(=O)NC1=S,15%
7,O=C1NC(=O)C(=Cc2ccc(N3CCOCC3)c([N+](=O)[O-])c2)C(=O)N1,0%
8,CCN1C(=O)/C(=C/c2cccn2C)C(=O)NC1=S,51% (active)
9,O=[N+]([O-])c1ccc(N2CCNCC2)cc1N1CCOCC1,3%
10,Oc1c(I)cc(I)cc1CN1CCN(c2ccccc2F)CC1,8%
11,CCOc1cccc(=[O+]CC)c2c(C)oc(C)c12,2% and 12%
12,COc1ccc(N2C(=O)/C(=C\c3ccoc3)C(=O)NC2=S)cc1,44%
13,N#CC(C#N)=Cc1ccc(Cl)cc1Cl,3%
14,COc1cc(C)c(C=C(C#N)C#N)cc1C,50% (active)
15,Clc1ccc(N2CCN(CCc3ccccc3)CC2)cc1,14%
16,CC12CCC3C(CC=C4CC(O)CCC43C)C1C/C(=C\c1ccc(F)cc1)C2=O (centres undefined),11%
17,C=CCN1C(=O)NC(=O)/C(=C\c2ccc(O)c(OC)c2)C1=O,0%
18,O=C1NC(=O)N(Cc2ccco2)C(=O)/C1=C\c1cn(Cc2ccccc2)c2ccccc12,23%
19,O=C1NC(=O)N(Cc2ccccc2)C(=O)/C1=C/c1ccc(O)c(O)c1,11%
20,C=CCOC(=O)C1=C(C)OC(N)=C(C(=O)OCC)C12C(=O)Nc1ccccc12 (centres undefined),2%
21,Cc1c(-c2ccc(C=C3C(=O)NC(=S)NC3=O)o2)ccc([N+](=O)[O-])c1C,43%
22,CN1C(=O)NC(=O)/C(=C/c2ccc(-c3cccc([N+](=O)[O-])c3)o2)C1=O,14%

# Reference: PubChem BioAssay AID372 (MTDP, 2006)
